# CtBP-E1A inh: CtBP/E1A binding inhibition; AlphaScreen GST-E1A/His-CtBP binding, 1536-well; active compounds read low; 0.49% of 340,000 active; activity change, % (no concentration beside the values); in the data active means activity change below about -65%; inconclusive means mostly about -30% to -63%; further: on the % scale 0 is the no-effect control and ±100 the full control effect
#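 In 5 uL wells, 23 nL compound meets equimolar GST-E1A and His-CtBP (5X stock 125 nM each) for 2 h, 37 °C. Beads (5X, 50 ug/mL) then 1 h, 37 °C, dark.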
# Six1-Eya2 inh: inhibitors of human Six1/Eya2 interaction; Q15475+O00167; AlphaScreen GST-Six1/His-Eya2 binding, biochemical; active compounds read low; activity change, % (test concentration not listed); 0.56% of 360,000 active; AID 651725; in the data active means activity change below about -65%; inconclusive means mostly about -30% to -63%; further: on the % scale 0 is the no-effect control and ±100 the full control effect
# Target sequence (O00167 whole entry, looked up): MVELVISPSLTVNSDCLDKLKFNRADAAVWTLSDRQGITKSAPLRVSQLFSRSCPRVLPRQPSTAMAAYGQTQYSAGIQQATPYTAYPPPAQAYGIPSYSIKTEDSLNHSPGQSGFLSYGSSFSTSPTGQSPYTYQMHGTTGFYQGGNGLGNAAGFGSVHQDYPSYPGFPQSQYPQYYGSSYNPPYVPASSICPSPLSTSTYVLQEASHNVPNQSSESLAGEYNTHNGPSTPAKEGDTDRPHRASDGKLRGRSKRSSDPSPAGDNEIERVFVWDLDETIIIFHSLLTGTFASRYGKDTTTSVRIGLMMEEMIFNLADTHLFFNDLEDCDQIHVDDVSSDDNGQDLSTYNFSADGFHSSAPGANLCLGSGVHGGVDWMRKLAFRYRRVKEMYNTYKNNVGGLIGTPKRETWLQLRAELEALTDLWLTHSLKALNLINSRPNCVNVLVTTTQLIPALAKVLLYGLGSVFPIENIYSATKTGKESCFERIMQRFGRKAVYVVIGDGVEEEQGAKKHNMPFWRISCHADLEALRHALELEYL
# Target sequence (Q15475 whole entry, looked up): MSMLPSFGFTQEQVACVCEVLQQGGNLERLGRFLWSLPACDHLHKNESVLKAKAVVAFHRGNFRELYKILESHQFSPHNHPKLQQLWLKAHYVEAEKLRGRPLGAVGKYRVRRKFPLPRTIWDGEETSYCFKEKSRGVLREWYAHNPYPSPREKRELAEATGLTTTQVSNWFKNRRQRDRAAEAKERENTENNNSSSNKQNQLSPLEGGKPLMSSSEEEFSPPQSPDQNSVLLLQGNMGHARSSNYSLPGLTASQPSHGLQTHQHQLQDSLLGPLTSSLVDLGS
#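 GST-Six1 + His-Eya2 (5X stock: 250/500 nM); Tris pH 8.0, 300 mM NaCl, 0.05% BSA, 0.02% Tween 20; GSH donor/Ni acceptor beads; 1 h 37 °C dark; AlphaScreen readout.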
# MBNL1 CUG block: inhibitors of human MBNL1 binding to CUG repeat RNA | Q9NR56 | TR-FRET MBNL1-His/biotin-(CUG)12 binding, 665/545 ratio | Potency, µM (doses to about 57.5 µM), inactives show at the top dose activity change, negative = inhibition, most hits filed as inhibitors | 0.036% of 280,000 active; active means well fitted inhibition curve with a large enough effect in the signal ratio, with a control signal flat, not every such curve was filed as active; inconclusive means small, poorly fitted or top-dose-only effect, or effect the other way, or a change in a side signal; inactive means no such curve, though single readings can be large or run the other way; the % refers to the signal ratio; further: potency means the concentration at half of the fitted maximal effect; on the % scale 0 is the no-effect control and ±100 the full control effect
#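 MBNL1-His + Biotin-(CUG)12, cpd titration 92 nM–58 uM; Tb anti-His Ab 0.055 ng/ul, SA-XL665 5 nM (final); 60 min RT; ratiometric 665/545 nm, Ex 340 nm; normalized to buffer and full-complex controls.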
# CBFb-RUNX1 inh: blocks binding between human CBF-beta and RUNX1; Q01196+Q13951; AlphaScreen CBFb-His/RUNX1-biotin binding, biochemical; Potency, µM (highest dose often 59.8 µM), inactives show at the highest dose activity, negative = inhibition, actives largely listed as inhibitors; 230,000 tested, under 10 active; AID 1477; further: % of control where 0% means no effect
#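 Compounds were screened at multiple concentrations against a preformed CBF-beta(His)/RUNX1(biotin) complex (30 nM of each) for 15 min at room temperature, followed by 90 min with nickel and streptavidin beads and AlphaScreen reading.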
# Gal4-VP16 FLuc: counter-screen for ROR gamma inhibitors: Gal4-VP16 reporter; Drosophila S2 Gal4-VP16 UAS-luciferase, luminescence, 20 h; Potency, µM (highest dose often 53.6 µM), inactives show at the top dose activity, negative = inhibition, hits mostly inhibitors; 3.5% of 310,000 active;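 further: Gal4-VP16 expression switched on by copper sulfate through the metallothionein promoter; potency means the concentration at half of the fitted maximal effect; on the % scale 0 is the no-effect control and ±100 the full control effect; nearly all actives have a fitted effect of over 50% in size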
# RORg inh: ROR gamma (mouse) transcription inhibition | P51450 | Drosophila S2 Gal4-RORgamma UAS-luciferase reporter, 20 h | Potency, µM (top dose mostly 53.6 µM), for inactives: at the highest dose activity change, negative = inhibition, usual class: inhibitors | 5.4% of 310,000 active | AID 2551; further: potency means the concentration at half of the fitted maximal effect; on the % scale 0 is the no-effect control and ±100 the full control effect; nearly all actives have a fitted effect of over 60% in size
#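 Using a luciferase readout, inhibitors were identified by reduced reporter activity in Drosophila cells coexpressing a copper-inducible Gal4–ROR gamma fusion and UAS-driven Photinus luciferase, incubated 20 hr after 700 uM copper sulfate.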
# Numbers without * were called inactive; ? = inconclusive; nt = not tested or not shown; ! = repeats disagree. The list is not random: actives were taken first. Their share in the collection is about 5.5%. Unless noted, the call rests on the fitted dose curve; in most records, active means well fitted curve in the direction sought with a large enough effect; inconclusive means small, poorly fitted or top-dose-only effect, or another doubt; inactive means no such curve, though single readings can be large; an effect the other way counts as inactive or inconclusive.
SMILES,CtBP-E1A inh,Six1-Eya2 inh,MBNL1 CUG block,CBFb-RUNX1 inh,Gal4-VP16 FLuc,RORg inh
COc1cc(NC(=O)O[C@@H]2C(=O)c3cc(Br)ccc3O[C@H]2c2ccc3c(c2)OCO3)cc(OC)c1OC,nt,nt,nt,4.2%,-2.6%,-8.9%
O=C(CSc1nc2ccccc2c(=O)n1-c1ccccc1F)NC1CCS(=O)(=O)C1 (configuration not stated),3.4,-0.3,nt,nt,nt,nt
CCOc1ccc(OCCC(=O)OCC(=O)Nc2cc(S(=O)(=O)N3CCOCC3)ccc2C)cc1,14.8,-0.4,nt,nt,nt,nt
CC(C)c1ccccc1NC(=O)c1cccnc1,-3.5,-10.3,-2.6%,5.1%,4.2%,-1.0%
COCCN(Cc1ccco1)C(=O)C1CCCN(c2ncnc3c2nc2n3CCCCC2)C1 (configuration not stated),0.8,-2.1,0.7%,nt,-13.3%,14.4%
CCc1ccc(OCC(=O)NC(NC(=S)Nc2ccccc2)C(Cl)(Cl)Cl)cc1 (configuration not stated),8.4,3.6,nt,1.8%,12.6µM*,?
O=C(NCc1ccccc1)c1nc(S(=O)(=O)Cc2ccccc2)ncc1Cl,nt,-9.0,0.4%,nt,2.82µM*,5.01µM*
O=C(COc1ccccc1)NC(NC(=S)Nc1ccccc1O)C(Cl)(Cl)Cl (configuration not stated),-21.8,-22.6,-4.7%,-5.5%,-9.0%,44.8%
CCN1C(=O)c2ccc(C(=O)Nc3cccc(C(=O)O)c3)cc2C1=O,6.1,3.8,?,nt,?,10µM*
Cc1cccc(N2CCN(C(=O)CCCn3c(=S)[nH]c4cc5c(cc4c3=O)OCO5)CC2)c1C,-4.6,-9.7,17.6%,3.8%,4.47µM*,3.16µM*
Cc1cc(C)n(CCNC(=O)c2cc(COc3ccc4ncccc4c3)on2)n1,-1.3,2.7,5.4%,8.8%,?,?
Cc1nc([N+](=O)[O-])c(Sc2nc3ccc([N+](=O)[O-])cc3[nH]2)n1Cc1ccccc1,23.0,-11.1,?,3.1%,?,15.8µM*
Cc1ccc2nc(-c3ccc(N)cc3)sc2c1,0.0,-4.7,7.5%,15.0%,10µM*,4.47µM*
Oc1[nH]c2ccccc2c1N=Nc1cccc(Cl)c1,nt,5.9,3.7%,nt,-13.0%,-12.1%
O=c1cc(-c2ccccc2)nc2cc(-c3ccc(F)cc3)[nH]n12,2.9,0.8,nt,nt,nt,nt
COc1ccccc1CCC(=O)NNC(=O)Cn1nc(C)cc1C,-0.6,4.7,nt,nt,nt,nt
CC(C)(C)c1ccc(C(=O)N2CCCCCC2=O)cc1,4.5,7.4,-17.2%,-14.7%,2.24µM*,?
O=C1C=C(Nc2ccccc2)C(=O)c2ccccc21,-15.0,?,?,?,?,?
CCSc1nnc(-c2ccc(Cl)cc2)c2ccccc12,4.2,4.7,-4.2%,2.9%,-5.8%,-3.0%
Cc1ccccc1NC(=S)N(CCN1CCCCCC1)Cc1cccs1,-3.0,-7.8,-1.9%,4.9%,?,10µM*
CCCCNc1nc(C)nc2c1nc(-c1ccccc1)n2CCN1CCCCC1,nt,nt,nt,0.6%,-16.8%,14.1µM*
CC1Cc2ccccc2C(CCc2ccccc2)=N1 (configuration not stated),nt,4.4,0.0%,nt,-5.0%,12.6µM*
Cc1ccc(C(=O)N/N=C\c2ccc[nH]2)cc1[N+](=O)[O-],-3.7,-1.6,?,-6.6%,?,2µM*
COc1cccc2cc(C(=O)NCc3ccc(Cl)cc3)c(=N)oc12,7.9,11.9,90.9%,nt,?,0.0891µM*
CC(C)(C)C1CCc2onc(C(=O)Nc3cnn(Cc4ccc(F)cc4)c3)c2C1 (configuration not stated),5.0,2.9,0.7%,3.2%,15.8µM*,?
SMILES,CtBP-E1A inh,Six1-Eya2 inh,MBNL1 CUG block,CBFb-RUNX1 inh,Gal4-VP16 FLuc,RORg inh
Cn1cc(-c2nc3cncnc3n(CCN)c2=O)c2ccccc21,nt,nt,nt,nt,-9.4%,-14.7%
O=C(Nc1cccc(O)c1)c1cccc(S(=O)(=O)Nc2cccc(O)c2)c1,-7.8,-10.4,4.4%,nt,-0.5%,-13.7%
Cc1ccccc1NC(=S)NNc1ncc(C(F)(F)F)cc1Cl,-1.5,-0.4,-3.7%,-8.5%,3.5%,3.0%
COc1cccc(Nc2nc3ccc(OC)cc3s2)c1,-0.8,-8.0,-4.3%,-3.8%,?,11.2µM*
COc1ccc(C/C(N)=N/OC(=O)c2cccc([N+](=O)[O-])c2)cc1,4.7,-27.6,?,-5.9%,-28.0%,2.4%
CC(=O)CCS(=O)(=O)c1ccc(Oc2ccc(S(=O)(=O)CCC(C)=O)cc2)cc1,-0.2,2.5,-3.8%,0.4%,?,8.91µM*
COC(=O)Cc1ccc(NC(=S)N2CCCC(CO)C2)cc1 (configuration not stated),1.8,0.2,-5.1%,-7.6%,7.94µM*,11.2µM*
Cc1nnc(SCC(=O)N2CCN(c3cccc(Cl)c3)CC2)n1C1CC1,3.5,-0.5,nt,nt,nt,nt
O=C(N/N=C/c1cccc(NC(=O)c2ccc(Cl)cc2)c1)c1cccc(O)c1,-21.7,-19.0,8.7%,9.5%,-5.5%,-9.4%
O=C(NC(=S)Nc1c(F)cc(F)cc1Br)c1ccc2c(c1)OCCO2,6.1,20.2,-0.6%,-6.1%,?,7.94µM*
CCOC(=O)N1CCN(S(=O)(=O)c2ccc(C(=O)N(CCN(C)C)c3nc4ccc(Cl)cc4s3)cc2)CC1,-8.1,-14.6,-4.1%,nt,-2.1%,-23.2%
CC(=O)c1c(C)oc2c1C(=O)c1ccccc1C2=O,0.0,8.0,25.4%,-1.3%,15.8µM*,3.98µM*
CCCCn1nnnc1C1(C)CCC(=O)N1CCc1ccc(OC)c(OC)c1 (configuration not stated),7.2,0.9,nt,nt,nt,nt
CSc1ncc(C(C)=O)c(C)n1,3.2,6.3,-1.7%,1.9%,5.5%,0.2%
Cc1nc(-c2coc3cc(OCC(=O)O)ccc3c2=O)cs1,-2.3,-0.9,-1.3%,0.3%,6.31µM*,7.08µM*
CCCNC(=O)C1(C)CCN(C(=O)C(c2ccccc2)c2ccccc2)C1 (configuration not stated),6.3,1.8,nt,nt,nt,nt
COc1ccc(NC(=O)Cc2csc(NC(=O)Nc3ccccc3OC)n2)cc1,-2.8,-23.1,nt,nt,nt,nt
Cc1cccc(NC(=S)NNc2cccc(Cl)c2)c1,-5.1,-5.9,1.2%,nt,?,2µM*
CC1CCCN(C(=S)Nc2ccc(S(=O)(=O)N3CCCCC3)cc2)C1 (configuration not stated),0.0,-4.3,1.6%,14.4%,-11.3%,?
COc1ccc(N2C(=O)CC(Sc3nccc(C)n3)C2=O)c(OC)c1 (configuration not stated),1.8,-3.7,nt,nt,nt,nt
